Each structure is given as a SMILES string. Where “and” joins values, the source holds several entries; their conditions need not be identical. Equal entries are not always repeated. Results filed as inconclusive are left out. A number with no mark means an inactive call. Calls of active or inactive are those of the source. Unless noted, calls come from the whole dose curve; as a rule, active = well fitted curve in the direction sought with a large enough effect; inconclusive = small, poorly fitted or top-dose-only effect, or another doubt; inactive = no such curve, though single readings can be large; an effect the other way counts as inactive or inconclusive.

We go through 33 molecules from PubChem BioAssay (NCATS).

Experiment [1] deals with Calcium and integrin-binding protein 1 (Homo sapiens) (UniProt Q99828). Briefly: Primary qHTS for Identification of Calcium Integrin Binding Protein 1 (CIB1) Competitor (AID 1508620).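 Note: GST tagged CIB1 binding a fluorescein labelled alphaIIb integrin peptide tracer; top concentration of the series differs between compounds; % is set by controls: 0 for no effect and ±100 for the full control effect.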 The essentials:
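Fluorescence polarization competition: GST-tagged CIB1 (1 uM final) preincubated with compound 15 min at room temperature, then FITC-labelled alphaIIb peptide (100 nM final) added. After 15 min at room temperature, polarization read at Ex 480/Em 540.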
For orientation: In qHTS, concentration-response curves come from the screen itself.

Experiment [2] in a line: Primary qHTS for small molecule stabilizers of the endoplasmic reticulum resident proteome: Secreted ER Calcium Modulated Protein (SERCaMP) assay (AID 1508630). Note: % is set by controls: 0 for no effect and ±100 for the full control effect. A digest of the protocol:
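The SH-SY5Y reporter protocol was run at 3 concentrations up to 38.3 uM (primary) or 11 concentrations (follow-up): 16 h compound, 100 nM thapsigargin for 4 h, then extracellular luciferase luminescence.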

Experiment [3] can be described thus: A High-Content qHTS Against Drug Library for the Identification of Small Molecules that Inhibit DYT1 Early Onset Primary Dystonia-Associated Cell Pathology (AID 1645839; calls by dose curve; note: series mostly up to about 46 µM). A digest of the protocol:
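Cells were seeded and left for 24 h, then dosed with compound alongside tetracycline induction of mutant EGFP-TorsinA. They were incubated for 48 h, fixed in 4% paraformaldehyde, permeabilized and imaged for mislocalization (%pathology) and cell count.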

For experiment [4], the target named is Cytochrome P450 2D6 (Homo sapiens) (UniProt P10635). Nature of the experiment: Cytochrome P450 family 2 subfamily D member 6 (CYP2D6) small molecule antagonists: luciferase biochemical (cell-free) qHTS assay (AID 1645840; active = well fitted curve in the direction sought with a large enough effect in the repeat runs; an effect the other way counts as inactive or inconclusive; note: nearly all actives have a fitted effect of over 55% in size; note: potency is the fitted concentration of half-maximal effect). A digest of the protocol:
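P450-Glo CYP2D6 system: proluciferin substrate converted by enzyme to luciferin, read by luminescence proportional to activity. Enzyme-substrate mix with compound 10 min at room temperature, then NADPH regeneration 1 h before detection reagent.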

Experiment [5] deals with Cytochrome P450 3A4 (Homo sapiens) (UniProt P08684). Nature of the experiment: Cytochrome P450 family 3 subfamily A member 4 (CYP3A4) small molecule antagonists: luciferase qHTS assay (AID 1645841; active = well fitted curve in the direction sought with a large enough effect in the repeat runs; an effect the other way counts as inactive or inconclusive; note: nearly all actives have a fitted effect of over 45% in size; note: potency is the fitted concentration of half-maximal effect). The essentials:
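P450-Glo CYP3A4 enzyme with proluciferin substrate preincubated 10 min with compound at room temperature, then NADPH regeneration 1 h. Luciferin detection reagent added for 20 min; luminescence recorded. Ketoconazole positive control.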

For experiment [6], the target named is Cytochrome P450 2C9 (Homo sapiens) (UniProt P11712). Nature of the experiment: Cytochrome P450 family 2 subfamily C member 9 (CYP2C9) small molecule antagonists: luciferase biochemical (cell-free) qHTS assay (AID 1645842; active = well fitted curve in the direction sought with a large enough effect in the repeat runs; an effect the other way counts as inactive or inconclusive; note: nearly all actives have a fitted effect of over 55% in size; note: potency is the fitted concentration of half-maximal effect). A digest of the protocol:
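P450-Glo CYP2C9 system: proluciferin substrate with enzyme in mix containing 0.4% BSA, 10 min at room temperature, then NADPH regeneration solution added and incubated 1 h at 37C. Detection reagent stopped reaction; luminescence read after 20 min as RLU.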

Experiment [7] can be described thus: Counterscreen qHTS for small molecule stabilizers of the endoplasmic reticulum resident proteome: GLuc-NoTag assay (AID 1508627). Note: potency is the fitted concentration of half-maximal effect. The essentials:
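Counterscreen line: SH-SY5Y-GLuc-NoTag. Seed, 5 h; compound, 19 h; thapsigargin 100 nM, 4 h; 37C/5% CO2. Readout: secreted GLuc luminescence, coelenterazine 0.07x final, no lysis.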
(A counterscreen serves to expose hits that act by an unwanted route or on another target.)

A short description of experiment [8]: Confirmatory qHTS for small molecule stabilizers of the endoplasmic reticulum resident proteome: Secreted ER Calcium Modulated Protein (SERCaMP) assay (AID 1508628). Note: nearly all actives have a fitted effect of over 40% in size. Note: potency is the fitted concentration of half-maximal effect. A digest of the protocol:
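GLuc-SERCaMP-expressing SH-SY5Y cells, pretreated 16 h with compound, are challenged with thapsigargin to empty ER calcium stores; after 4 h, coelenterazine is added directly to the medium and luminescence is imaged.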

Experiment [9] in a line: Cell Viability qHTS for small molecule stabilizers of the endoplasmic reticulum resident proteome (AID 1508629).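 Note: human SH-SY5Y neuroblastoma cells carrying the GLuc-SERCaMP reporter; compound exposure about 46 h in total before the viability read; % is set by controls: 0 for no effect and ±100 for the full control effect.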 The note with it: cell viability counter-screen, 100 nM thapsigargin for final 4 h.

Chain of Cytochrome P450 3A4 (Homo sapiens) (P08684 whole entry, looked up): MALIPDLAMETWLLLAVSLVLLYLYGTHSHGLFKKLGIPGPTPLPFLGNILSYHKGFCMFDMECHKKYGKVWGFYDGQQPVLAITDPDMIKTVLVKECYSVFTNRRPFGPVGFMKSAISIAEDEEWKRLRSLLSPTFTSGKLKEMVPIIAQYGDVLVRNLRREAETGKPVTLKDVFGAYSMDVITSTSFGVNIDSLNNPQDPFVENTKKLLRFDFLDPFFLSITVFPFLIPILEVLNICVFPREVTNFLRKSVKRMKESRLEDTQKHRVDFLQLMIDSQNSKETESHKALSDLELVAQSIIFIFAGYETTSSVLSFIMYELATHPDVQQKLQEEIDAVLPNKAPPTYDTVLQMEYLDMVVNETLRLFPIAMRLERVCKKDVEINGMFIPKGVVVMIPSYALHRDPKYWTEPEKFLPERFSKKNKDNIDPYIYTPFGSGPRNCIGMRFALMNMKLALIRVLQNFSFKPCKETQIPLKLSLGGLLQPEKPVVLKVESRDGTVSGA
Chain of Calcium and integrin-binding protein 1 (Homo sapiens) (Q99828 whole entry, looked up): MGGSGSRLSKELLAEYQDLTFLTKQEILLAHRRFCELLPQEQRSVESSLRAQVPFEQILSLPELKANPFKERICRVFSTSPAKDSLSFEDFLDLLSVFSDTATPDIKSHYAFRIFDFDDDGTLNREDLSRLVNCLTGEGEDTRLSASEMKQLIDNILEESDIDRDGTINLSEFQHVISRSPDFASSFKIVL
Chain of Cytochrome P450 2D6 (Homo sapiens) (P10635 whole entry, looked up): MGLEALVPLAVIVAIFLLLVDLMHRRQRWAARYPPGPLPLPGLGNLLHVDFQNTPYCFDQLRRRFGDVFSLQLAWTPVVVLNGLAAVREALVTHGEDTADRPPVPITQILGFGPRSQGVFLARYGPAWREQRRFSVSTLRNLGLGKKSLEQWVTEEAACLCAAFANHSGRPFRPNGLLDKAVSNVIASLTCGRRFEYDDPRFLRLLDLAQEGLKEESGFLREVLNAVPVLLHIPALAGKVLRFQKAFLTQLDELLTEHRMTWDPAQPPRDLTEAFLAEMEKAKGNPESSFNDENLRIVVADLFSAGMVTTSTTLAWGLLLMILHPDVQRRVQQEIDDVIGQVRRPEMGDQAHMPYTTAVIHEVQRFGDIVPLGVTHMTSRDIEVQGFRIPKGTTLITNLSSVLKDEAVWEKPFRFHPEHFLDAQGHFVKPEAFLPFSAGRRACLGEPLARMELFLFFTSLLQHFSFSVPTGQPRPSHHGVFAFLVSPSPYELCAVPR
Chain of Cytochrome P450 2C9 (Homo sapiens) (P11712 whole entry, looked up): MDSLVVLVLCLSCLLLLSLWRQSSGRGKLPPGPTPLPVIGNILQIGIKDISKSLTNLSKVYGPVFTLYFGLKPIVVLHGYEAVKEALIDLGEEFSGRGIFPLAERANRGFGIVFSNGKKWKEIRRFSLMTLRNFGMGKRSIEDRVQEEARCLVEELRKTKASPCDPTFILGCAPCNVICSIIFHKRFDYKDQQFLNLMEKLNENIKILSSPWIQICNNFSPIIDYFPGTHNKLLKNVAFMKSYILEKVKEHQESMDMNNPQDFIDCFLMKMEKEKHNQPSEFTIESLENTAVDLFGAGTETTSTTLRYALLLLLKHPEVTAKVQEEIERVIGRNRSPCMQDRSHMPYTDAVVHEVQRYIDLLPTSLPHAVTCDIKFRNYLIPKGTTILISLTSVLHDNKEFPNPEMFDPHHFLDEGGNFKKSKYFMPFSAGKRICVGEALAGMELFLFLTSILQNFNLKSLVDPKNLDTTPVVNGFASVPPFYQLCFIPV

Turning to `Cc1cc(CC(=O)O)c(C)n1-c1ccc(Cl)cc1`, the Potency entry in experiment [1], in experiment [2], in experiment [3] and in [4] was “inactive” in each case.

In the case of `CC(C)(C)NCC(O)COc1cccc2c1C[C@H](O)[C@H](O)C2` (some centres undefined), the Potency entry in experiment [1], in [2], in [3], in experiment [4] and in experiment [5] was “inactive” each time.

As for `O=[N+]([O-])c1cccc(S(=O)(=O)NCCNS(=O)(=O)c2cccc([N+](=O)[O-])c2)c1`, the Potency result in experiment [1], in [2], in experiment [3] and in [4] was “inactive” each time.

As to `NC(=O)C1(N2CCCCC2)CCN(CCCC(=O)c2ccc(F)cc2)CC1`, the Potency result in experiment [1], in experiment [2], in experiment [3], in [5] and in experiment [6] was “inactive” in each case. For the same molecule, the Potency in experiment [4] was 4.36 µM (active).

Turning to `CCC1NC(=O)c2cc(S(N)(=O)=O)c(Cl)cc2N1` (centres undefined), the Potency result in experiment [1], in experiment [2] and in experiment [3] was “inactive” in each case.

With `C=CCN1CCc2nc(N)sc2CC1`, the Potency result in experiment [1], in experiment [7], in [8], in [2], in experiment [3] and in [4] was “inactive” throughout. In [6], the Potency result was “inactive”. Also, the max response in [9] is -7.52%.

For the molecule `O=C(NCCc1c[nH]c2ccccc12)c1cccnc1`, the Potency result in experiment [1], in experiment [2] and in experiment [3] was “inactive” throughout.

As to `CN(CCCN1c2ccccc2CCc2ccccc21)CC(=O)c1ccc(Cl)cc1`, the Potency result in [1] and in [7] was “inactive” in each case. Moreover, the Potency was 31.6 µM (active) and 39.8 µM (active) in experiment [8]; 6.09 µM (active) in experiment [4]; 12.1 µM (active) in experiment [6]. Also, the max response in experiment [9] is 24.4%.

In the case of `O[C@@H](c1cc(C(F)(F)F)nc2c(C(F)(F)F)cccc12)[C@H]1CCCCN1`, the Potency entry in [1] and in [2] was “inactive” each time.

Regarding `C#C[C@]1(O)CC[C@H]2[C@@H]3[C@H](C)CC4=C(CCC(=O)C4)[C@H]3CC[C@@]21C`, the Potency result in experiment [1], in experiment [2] and in experiment [3] was “inactive” each time.

As to `CC(C)(Cc1c[nH]c2ccccc12)NCC(O)COc1ccccc1C#N` (centres undefined), the Potency entry in experiment [1], in experiment [7], in [2] and in experiment [6] was “inactive” in each case. For the same molecule, the max response in experiment [9] was -6.12%.

As to `C=C[C@@]1(C)CC(=O)[C@]2(O)[C@@]3(C)[C@@H](O)CCC(C)(C)[C@@H]3[C@H](O)[C@H](OC(C)=O)[C@@]2(C)O1`, the Potency entry in [1], in experiment [2], in experiment [3] and in experiment [4] was “inactive” throughout.

Consider `CCOC(=O)Nc1ccc2c(c1)N(C(=O)CCN1CCOCC1)c1ccccc1S2`, for which the Potency entry in [1], in experiment [2] and in [3] was “inactive” throughout.

`COC(=O)C(c1ccccc1Cl)N1CCc2sccc2C1` (centres undefined): the Potency result in experiment [1], in experiment [2] and in experiment [3] was “inactive” each time. Also, the Potency in [4] is 17.4 µM (active).

`CC1=C(C(=O)O)N2C(=O)[C@@H](NC(=O)[C@H](N)c3ccccc3)[C@H]2SC1`: the Potency entry in experiment [1], in experiment [2] and in experiment [3] was “inactive” in each case.

As to `CN1CCN(C2=Nc3cc(F)ccc3Cc3ccccc32)CC1`, the Potency entry in experiment [1], in [3] and in experiment [6] was “inactive” throughout. For the same molecule, the values for the Potency in experiment [7], in [8] and in experiment [4] were 28.2 µM (active), 39.8 µM (active) and 5.49 µM (active), respectively.

Regarding `O=C1OC2(c3ccccc31)c1cc(Br)c(O)c(Br)c1Oc1c2cc(Br)c(O)c1Br`, the Potency entry in experiment [1] and in [7] was “inactive” throughout. The Potency in [5] was 17.4 µM (active); in experiment [6], 12.3 µM (active).

With `CCOc1cc(OCC)c(C(=O)CCC(=O)O)cc1OCC`, the Potency entry in experiment [1], in [7], in [8], in experiment [3], in experiment [4] and in [6] was “inactive” throughout. The max response in experiment [9] was 24.8%.

Regarding `C/C=C/C=N/NC(=O)c1ccncc1`, the Potency entry in [1], in experiment [2] and in experiment [3] was “inactive” in each case.

With `Cc1nc(-c2ccc(Cl)cc2)oc1COC(C)(C)C(=O)O`, the Potency entry in [1], in [2], in experiment [3], in [4] and in [6] was “inactive” throughout.

For the molecule `CN1CCC[C@@H]1CCO[C@](C)(c1ccccc1)c1ccc(Cl)cc1`, the Potency result in [1] is “inactive”. Further, the Potency in experiment [8] is 15.8 µM (active).

Regarding `COc1ccc(C(Cl)=C(c2ccc(OC)cc2)c2ccc(OC)cc2)cc1`, the Potency entry in experiment [1], in experiment [2], in [3] and in [4] was “inactive” in each case.

On to `CC(=O)OCC(=O)[C@H]1CC[C@H]2[C@@H]3CCC4=CC(=O)CC[C@]4(C)[C@H]3CC[C@]12C`, for which the Potency result in [1], in [2], in experiment [3] and in [4] was “inactive” each time. For the same molecule, the Potency in experiment [6] was 4.9 µM (active).

For the molecule `CC(C)[N+](C)(C)CC(O)COc1cccc2ccccc12` (centres undefined), the Potency result in experiment [1], in experiment [2], in experiment [3] and in experiment [6] was “inactive” each time. In experiment [4], the Potency was 6.92 µM (active).

Regarding `CCOC(=O)c1c(N)sc2c1CCN(Cc1ccccc1)C2`, the Potency result in [1], in [2] and in experiment [3] was “inactive” each time. The Potency was 0.0098 µM (active) in [4] and 8.71 µM (active) in [6].

As for `COc1cc(C)nc(-n2nc(C)cc2OC)n1`, the Potency result in [1], in [2], in [3], in experiment [4] and in [6] was “inactive” throughout.

Consider `N#C/C(=C1\SCC(c2ccccc2Cl)S1)n1ccnc1` (centres undefined), for which the Potency result in [1], in experiment [2] and in [3] was “inactive” in each case. For the same molecule, the Potency in [4] was 0.275 µM (active); in [6], 1.55 µM (active).

Turning to `Cc1c[nH]c2ccccc12`, the Potency entry in [1], in experiment [2], in experiment [3], in experiment [4] and in experiment [6] was “inactive” each time.

Take `COc1ccc(/C=N/NC(=O)c2ccncc2)cc1OC`: the Potency entry in experiment [1], in experiment [2] and in experiment [3] was “inactive” in each case. Besides, the Potency in [4] was 21.9 µM (active); in [6] it was 12.3 µM (active).

Consider `Nc1ccc(S(=O)(=O)NCc2ccccc2)cc1`, for which the Potency entry in experiment [1], in experiment [2], in experiment [3], in experiment [4] and in [6] was “inactive” in each case.

For `CN1CCN(c2cc3c(cc2F)c(=O)c(C(=O)O)cn3-c2ccc(F)cc2)CC1`, the Potency result in [1], in experiment [2], in experiment [3], in experiment [4] and in [6] was “inactive” in each case.

In the case of `NCc1ccccc1Sc1ccccc1CO`, the Potency result in experiment [1], in [2] and in [3] was “inactive” in each case. Moreover, the Potency in [4] is 4.9 µM (active); in [6], 15.5 µM (active).

Take `CC(=O)NCCCCCC(=O)O`: the Potency entry in [1], in experiment [2], in [3], in [4] and in [6] was “inactive” each time.
